Test results reported in PubChem BioAssay (NCI).
Compounds without any hit were thinned out: in the full panel of roughly 83,000, 20% have a hit.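 48-hour exposure, single concentration, 96-well plates; percent growth endpoint where 0 means no net growth. Active: below 10.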 Values without a mark were called inactive. Activity calls are given as the source filed them.

What was measured:
Assay in all cases: NCI-60 one-dose screen, 48 h (100 = growth as untreated, 0 = no growth, -100 = all killed)
[1] = test system: SK-MEL-2 melanoma; conditions: 10 µM unless noted
[2] = test system: EKVX NSCLC; conditions: 10 µM unless noted
[3] = test system: SN12C renal; conditions: 10 µM unless noted
[4] = test system: UO-31 renal; conditions: 10 µM unless noted
[5] = test system: TK-10 renal; conditions: 10 µM unless noted
[6] = test system: ACHN renal; conditions: 10 µM unless noted
[7] = test system: CAKI-1 renal; conditions: 10 µM
[8] = test system: A498 renal; conditions: 10 µM unless noted
[9] = test system: CCRF-CEM leukemia; conditions: 10 µM unless noted
[10] = test system: MOLT-4 leukemia; conditions: 10 µM unless noted
[11] = test system: SR leukemia; conditions: 10 µM unless noted
[12] = test system: RPMI-8226 leukemia; conditions: 10 µM unless noted
[13] = test system: OVCAR-8 ovarian; conditions: 10 µM unless noted
[14] = test system: OVCAR-5 ovarian; conditions: 10 µM unless noted
[15] = test system: OVCAR-4 ovarian; conditions: 10 µM unless noted
[16] = test system: SK-OV-3 ovarian; conditions: 10 µM unless noted
[17] = test system: IGROV1 ovarian; conditions: 10 µM unless noted
[18] = test system: OVCAR-3 ovarian; conditions: 10 µM unless noted
[19] = test system: HS 578T breast; conditions: 10 µM unless noted
[20] = test system: NCI/ADR-RES ovarian; conditions: 10 µM unless noted

| Compound | growth [1] | growth [2] | growth [3] | growth [4] | growth [5] | growth [6] | growth [7] | growth [8] | growth [9] | growth [10] | growth [11] | growth [12] | growth [13] | growth [14] | growth [15] [%] | growth [16] [%] | growth [17] | growth [18] | growth [19] | growth [20] |
| --- | --- | --- | --- | --- | --- | --- | --- | --- | --- | --- | --- | --- | --- | --- | --- | --- | --- | --- | --- | --- |
| Cn1ccnc1C(=O)/C=C/c1ccc(C(=O)Nc2ccc(NC(=O)CCNC(=O)c3csc(Br)n3)cc2)cc1 | 109% | 69.9% | 40.2% | 46.6% | 89.7% | 61.8% | 29.3% | 100% | 12.9% | 70.3% | 12.5% | 14.5% | 63.9% | 78.8% | 64.1 | 100 | 41.7% | 15.5% | 95.5% | 60.9% |
| O=C(CN1C(=O)CSC1=O)Nc1ccc(C(=O)/C=C/c2cc3ccccc3nc2Cl)cc1 | 88.5% | 72.1% | 83.8% | 59.5% | 92.1% | 83.5% | 63% | 94.3% | 45.5% | 36.4% | 36.7% | -13.2% (active) | 77.7% | 101% | 46.4 | 101 | 66.9% | 87.4% | 82.7% | 89.5% |
| CC(C)N=C(N/C(N)=N/c1nc2ccccc2s1)NC(C)C | 107% | 67.6% | 45.6% | 46.4% | 80.6% | 55.4% | 45.2% | 72.8% | 52.9% | 55.2% | 49.5% | 42.7% | 67.2% | 60.8% | 93.6 | 83.4 | 39.6% | 104% | 75.9% | 63.7% |
| O=C(CCCCCCN1CC(=O)N2[C@@H](c3ccccc3)c3[nH]c4ccccc4c3C[C@H]2C1=O)NO | 68.4% | 84.3% | 78.4% | 57.1% | 69.4% | 87.3% | 65.5% | 87.1% | 24.5% | 20.9% | 37.2% | 26.7% | 39.6% | 58% | 65.6 | 70.1 | 60.6% | 55.5% | 68.8% | 77.9% |
| Oc1ccc(-c2nnc(SCc3ccc(O)c4ncccc34)n2-c2ccccc2)cc1 | 38.1% | 7.56% (active) | 18.7% | -8.86% (active) | 34.3% | 8.27% (active) | 16.1% | 16% | 6.99% (active) | 12.5% | 37.3% | 15.5% | 10.1% | 34.6% | 10.2 | 18.7 | 8.1% (active) | 3.67% (active) | 39.8% | 8.08% (active) |
| CCCC(=O)NC(c1cccnc1)c1cc(Cl)c2cccnc2c1O (stereo not given) | 42.7% | 24% | 44.4% | 22.3% | 47.6% | 20.5% | 34.6% | 89.9% | 25% | 30.3% | 39.6% | 30.7% | 21.9% | 55.6% | 22.7 | 44.4 | 28.5% | 19.7% | 17.3% | 10.2% |
| O=C1[C@H]2Cc3c([nH]c4ccccc34)[C@@H](c3ccc(Cl)cc3)N2C(=O)CN1C1CCN(Cc2c(Cl)cccc2Cl)CC1 | 102% | 78.6% | 81.3% | 2.51% (active) | 107% | -33.8% (active) | 54.6% | 111% | 65.8% | 97.3% | 29.8% | 88.4% | 89.2% | 98.1% | 87.1 | 108 | -44.1% (active) | 100% | 88.2% | 81.5% |
| CCCC(=O)NC(c1cccnc1)c1ccc2c(C)ccnc2c1O (stereo not given) | 42.5% | 15.1% | 29.1% | 11.8% | 33.3% | 13.8% | 19.2% | 37.8% | 4.51% (active) | 13.9% | 41.2% | 32.1% | 21.1% | 32.3% | 11.2 | 19.7 | 19.2% | 13.1% | 67.6% | 9.99% (active) |
| O=C(NCCCNc1cc(-c2cn(-c3ccccc3)nc2-c2cccc(O)c2)ccn1)Nc1ccc(F)cc1 | -4.51% (active) | 33.8% | 31.1% | 6.93% (active) | 65% | 24.8% | 12.8% | -6.39% (active) | 11% | 4.57% (active) | 17.4% | -31.1% (active) | 21.2% | 37.8% | 30.9 | 31.5 | 19.2% | 28.4% | -21.4% (active) | 20.9% |
| CCC(CC)N1C(=O)/C(=c2\sc3n(c2=O)C2C(NN=3)N(CC)C(=O)N2CC)c2ccccc21 (stereo not given) | 59.4% | 48.1% | 18.2% | 39.8% | 86.5% | 32% | 39.9% | -17% (active) | 15.8% | 10% | 5.6% (active) | 8.29% (active) | 34.8% | 29.8% | 38.4 | 42.6 | 23% | 7.62% (active) | 25.6% | 11% |
| CCOC(=O)c1c(NC(=O)c2cccc(C(F)(F)F)c2)sc2c(CN3CCN(C)CC3)c(O)ccc12 | 94.7% | 70.4% | -83.7% (active) | -95% (active) | -52.7% (active) | -98.8% (active) | -73.9% (active) | 77.5% | -23.8% (active) | -27.8% (active) | 23.5% | -28.8% (active) | -35.2% (active) | -77.9% (active) | 26.8 | 97.3 | -86.1% (active) | 65.6% | 76.3% | -38.2% (active) |
| O=C(CCCCCCN1CC(=O)N2[C@@H](c3cccc(Br)c3)c3[nH]c4ccccc4c3C[C@H]2C1=O)NO | 33.5% | 54.8% | 44.7% | 46.2% | 28.1% | 73.4% | 23.1% | 49.4% | 14.9% | 12.4% | 37.4% | 13.4% | 24.9% | 29% | 48.9 | 13.9 | 2.39% (active) | 6.19% (active) | 61.4% | 91.9% |
| COc1ccc(S(=O)(=O)NCCCNc2nccc(-n3cnc4ccccc43)n2)cc1 | 103% | 84.4% | 92.4% | 67.2% | 103% | 88.2% | 68.8% | 81.9% | 91.4% | 77% | 77.6% | 78.6% | 93.7% | 99.6% | 77.4 | 96.2 | 91.4% | 105% | 84.8% | 105% |
| O=C1NC(=O)/C(=C/c2ccc(OCc3cc4ccccc4nc3Cl)cc2)S1 | 112% | 99.3% | 95.9% | 80.6% | 110% | 92.8% | 97.1% | 100% | 88.9% | 101% | 91% | 78.7% | 99% | 114% | 93.5 | 109 | 108% | 104% | 111% | 100% |
| Cc1nn(-c2ccccc2)cc1/C=N/Nc1nc(Nc2ccccc2)nc(Nc2ccc(S(N)(=O)=O)cc2)n1 | 54.8% | 18.8% | 0.245% (active) | -4.7% (active) | 44.5% | 0.841% (active) | -27.8% (active) | -30.3% (active) | 8.85% (active) | 6.35% (active) | 33.6% | -23.1% (active) | 18.2% | -13.2% (active) | 14.9 | 50.5 | 13.1% | -31.1% (active) | 13.8% | 76.4% |
| CS(=O)(=O)c1ccc(-c2nn(-c3ccccc3)cc2/C=N/NC(=O)c2ccncc2)cc1 | 107% | 98.4% | 98.6% | 94.2% | 97.3% | 107% | 93.9% | 113% | 102% | 97.2% | 87% | 115% | 101% | 107% | 104 | 109 | 104% | 109% | 108% | 94.7% |
